Source: PubChem BioAssay AID651957 (The Scripps Research Institute Molecular Screening Center, 2012)
The campaign covered roughly 370,000 compounds. About 620 (0.17%) were called active.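 The calls were made as follows: active = inhibition above the mean inhibition of all tested compounds plus 3 SD, set per campaign (cut at about 52% in these data); inactive = the rest.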 Only a selection was taken, and actives are over-represented in it overall.

target: Nuclear receptor coactivator 2 (Homo sapiens) (UniProt Q15596); test: decrease of SRC2 fusion reporter luminescence – cell-based, SRC2 inhibitor project, primary screen (AID 651957); details: HEK293 GAL4-SRC2 luciferase reporter, at 9 µM, stronger effect = higher value;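 also: 0% = DMSO treated cells and 100% = cells given Gossypol at 36 µM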
Sequence (Q15596 whole entry, looked up, the tested form may be a part): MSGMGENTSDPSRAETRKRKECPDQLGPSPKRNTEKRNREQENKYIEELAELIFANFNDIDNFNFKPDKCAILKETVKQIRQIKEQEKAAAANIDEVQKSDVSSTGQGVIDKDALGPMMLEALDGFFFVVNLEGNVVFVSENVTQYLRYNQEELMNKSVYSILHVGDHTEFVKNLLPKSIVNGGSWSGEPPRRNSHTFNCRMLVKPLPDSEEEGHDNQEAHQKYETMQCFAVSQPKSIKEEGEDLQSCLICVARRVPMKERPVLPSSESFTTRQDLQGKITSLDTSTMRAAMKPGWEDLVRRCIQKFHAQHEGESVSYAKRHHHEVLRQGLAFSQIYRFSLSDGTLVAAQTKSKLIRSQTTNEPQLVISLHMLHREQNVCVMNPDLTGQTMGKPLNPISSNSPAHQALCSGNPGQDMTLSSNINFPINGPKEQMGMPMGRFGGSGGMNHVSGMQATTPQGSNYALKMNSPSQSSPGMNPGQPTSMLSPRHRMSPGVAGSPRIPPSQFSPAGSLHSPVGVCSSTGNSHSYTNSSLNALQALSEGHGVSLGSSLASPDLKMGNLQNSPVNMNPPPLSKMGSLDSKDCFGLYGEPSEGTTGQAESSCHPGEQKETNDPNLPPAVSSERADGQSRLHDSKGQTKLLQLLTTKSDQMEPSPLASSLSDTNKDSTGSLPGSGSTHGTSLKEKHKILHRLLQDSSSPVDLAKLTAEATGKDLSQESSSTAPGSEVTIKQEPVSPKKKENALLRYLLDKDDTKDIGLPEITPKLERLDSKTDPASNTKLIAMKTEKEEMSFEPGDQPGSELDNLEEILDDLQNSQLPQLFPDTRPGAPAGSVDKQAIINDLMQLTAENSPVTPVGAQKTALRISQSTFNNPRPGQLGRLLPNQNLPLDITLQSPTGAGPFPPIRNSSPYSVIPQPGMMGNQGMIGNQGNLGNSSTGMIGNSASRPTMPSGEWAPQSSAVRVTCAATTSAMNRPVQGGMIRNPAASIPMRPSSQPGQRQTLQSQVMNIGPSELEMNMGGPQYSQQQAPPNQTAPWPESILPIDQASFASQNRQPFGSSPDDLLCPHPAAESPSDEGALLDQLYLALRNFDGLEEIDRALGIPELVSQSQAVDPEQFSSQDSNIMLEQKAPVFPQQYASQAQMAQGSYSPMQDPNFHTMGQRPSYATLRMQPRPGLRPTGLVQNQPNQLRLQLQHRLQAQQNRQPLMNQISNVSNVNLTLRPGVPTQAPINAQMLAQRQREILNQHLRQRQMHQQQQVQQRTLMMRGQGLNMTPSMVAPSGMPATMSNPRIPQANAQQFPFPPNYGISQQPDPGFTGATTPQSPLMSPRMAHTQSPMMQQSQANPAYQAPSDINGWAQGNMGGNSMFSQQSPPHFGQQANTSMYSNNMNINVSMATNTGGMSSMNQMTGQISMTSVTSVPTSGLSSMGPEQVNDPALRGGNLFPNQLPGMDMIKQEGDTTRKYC

Row | Compound | inhibition
1 | O=C(Nc1ccc(N2CCCCC2)cc1)c1cc(S(=O)(=O)N2CCOCC2)ccc1F | 10.1% (inactive)
2 | Cc1nnnn1/C(=C\c1ccccc1)C(=O)OCC(=O)N1CC2(C)CC1CC(C)(C)C2 (stereo not given) | 32.3% (inactive)
3 | O=C1CC[C@@H](COc2ccc3[nH]cc(-c4ccccc4)c3c2-c2ccccc2)N1 | 4.07% (inactive)
4 | CN(C)[C@H]1CCN(c2cccc3c2S(=O)(=O)N2CC[C@H](C2)O3)C1 | -9.6% (inactive)
5 | O=C(NC1CCCCN(Cc2cccc(C(F)(F)F)c2)C1=O)c1ccccc1I (stereo not given) | 18.9% (inactive)
6 | CN1CCNC(=O)C1CC(=O)NCCC1=CCCCC1 (stereo not given) | 20.1% (inactive)
7 | Cc1nnc(NC(=O)CSc2nccn2-c2cccc(C)c2C)s1 | -5.88% (inactive)
8 | CCOC(=O)c1ccccc1NS(=O)(=O)c1c(C)nc2sccn2c1=O | -4.6% (inactive)
9 | CC(=O)Nc1ccc(S(=O)(=O)Nc2ccc(N3CCCCC3)cc2)cc1 | 63.2% (active)
10 | COc1ccc(NC(=O)CN2C(=O)CSC2=O)cc1 | -15.1% (inactive)
11 | CC(C)N1CCCCC(NC(=O)C(C)(C)C)C1=O (stereo not given) | 11.4% (inactive)
12 | CCOc1cc(/C=C(/C#N)c2ccc(Cl)cc2)cc(Cl)c1OCC(=O)O | 56.9% (active)
13 | CC1CCC(N2CC(=O)N(Cc3ccc4c(c3)OCO4)C(c3ccc(F)cc3)C2=O)CC1 (stereo not given) | 3.66% (inactive)
14 | Nn1c(SCC(=O)Nc2ccc(S(N)(=O)=O)cc2)nnc1-c1n[nH]c2c1CCC2 | 10.6% (inactive)
15 | CCNc1nc(NC(C)C)nc(OCCOC(=O)c2ccccc2)n1 | -5.88% (inactive)
16 | COc1ccc(OC)c(NC(=O)c2cc(-c3cc(F)ccc3OCC3CCCO3)n[nH]2)c1 (stereo not given) | 75.3% (active)
17 | N=c1n(CCc2ccccc2)c2ccccc2n1Cc1ccccc1F | 2.8% (inactive)
18 | CC(C)CC1NC(=O)c2cc(Cl)ccc2-n2c1nc1ccccc1c2=O (stereo not given) | 5.29% (inactive)
19 | O=C(Nc1ccccc1)N1CCN(Cc2nc3ccccc3c(=O)[nH]2)CC1 | -10.6% (inactive)
20 | COC(=O)[C@]12C[C@H](CC(=O)N3CCN(C(=O)C4CC4)CC3)C(=O)N(CCC3=CCCCC3)C1=C[C@H](C(C)C)O[C@@H]2C1CC1 | -0.28% (inactive)
21 | CCC(c1ccc(NC(=O)OC(C)(C)C)cc1)c1cc(OC)cc(OC)c1 (stereo not given) | 11.3% (inactive)
22 | COc1cccc(NC(=O)N(C)C[C@@H]2OCc3cn(nn3)CCCC(=O)N([C@@H](C)CO)C[C@H]2C)c1 | -2.21% (inactive)
23 | CC(=O)Nc1ccc(S(=O)(=O)N2CCCC2C(=O)O)cc1 (stereo not given) | 10.5% (inactive)
24 | O=C1N=C2SCCN2/C1=C\c1c(Cl)cccc1Cl | 4.12% (inactive)
25 | Cc1ccc(S(=O)(=O)N(C)CC(=O)N2CCc3ccccc32)cc1 | -6.78% (inactive)
26 | COc1ccc(C2=CN(Cc3ccccc3)C(c3ccc(OC)cc3)CC2=O)cc1 (stereo not given) | 12.8% (inactive)
27 | CCOC(=O)C1=C(C)NC2=C(C(=O)CC(C)(C)C2)C1c1ccc2c(c1)OCO2 (stereo not given) | 11.6% (inactive)
28 | CC(C)CNc1cccc2c1S(=O)(=O)N(Cc1cn(Cc3ccccc3C(F)(F)F)nn1)Cc1ccccc1O2 | 2.85% (inactive)

Row | Compound | inhibition
29 | CS(=O)(=O)N1CCN=C1SCc1ccc(F)cc1 | -10.1% (inactive)
30 | Nc1[nH]c(/C=C2/CCCCC2n2[nH]c(=O)n(-c3ccccc3)c2=O)c(Cc2ccccc2)[n+]1Cc1ccccc1 (stereo not given) | 12.9% (inactive)
31 | CCCCOCCCNC(=O)C[C@H]1C[C@@]2(C(=O)OC)C(=C[C@H](COCc3ccccc3)O[C@@H]2C)N(Cc2cccc3ccccc23)C1=O | 6.59% (inactive)
32 | CCC(C)CN1C(=O)CN(S(C)(=O)=O)CC1(C)C(=O)Nc1ccc2c(c1)OCCO2 (stereo not given) | -21.3% (inactive)
33 | COC(=O)c1cc(S(=O)(=O)N2CCN(c3ccccc3C)CC2)cn1C | 20.3% (inactive)
34 | COC(=O)[C@]12C[C@H](CC(=O)NCc3ccccc3)C(=O)N(CCC3=CCCCC3)C1=C[C@H](C(C)(C)C)O[C@@H]2C | 28.1% (inactive)
35 | C=CC1C(OC2OC(CO)C(O)C(O)C2O)OC=C(C(=O)OC)C1CC1CC(=O)CC(CC(=O)CCc2ccc(O)cc2)O1 (stereo not given) | -3.45% (inactive)
36 | Cc1ccccc1NC(=O)Cn1nnc(-c2ccccc2F)n1 | 11.4% (inactive)
37 | C=CCN=C1NC(c2cccc(C(F)(F)F)c2)C(C(=O)OC)=C(C)N1C (stereo not given) | -11.9% (inactive)
38 | COc1ccc(-c2cc(-c3nnc(SCc4ccc([N+](=O)[O-])cc4)n3N)[nH]n2)cc1 | -26.2% (inactive)
39 | CC(C)(C)c1ccc(CSc2nnc(-c3cccs3)o2)cc1 | -21.4% (inactive)
40 | CCCc1nc(SCC(=O)N2CCCC2)c2c(=O)n(C)c(=O)n(C)c2n1 | 2.56% (inactive)
41 | COc1ccc(-n2c(SCC(=O)Nc3ccc(C)c(Cl)c3)nc3ccccc3c2=O)cc1 | -1.63% (inactive)
42 | CC(c1ccc(N)cc1)c1cn(C)c2ccccc12 (stereo not given) | -4.44% (inactive)
43 | O=C(NC1Cc2ccccc2C1)c1cc(COc2cccc(C(F)(F)F)c2)on1 | 11.1% (inactive)
44 | O=C(COC(=O)CN1C(=O)C2CCCCC2C1=O)Nc1ccc(F)c(F)c1F (stereo not given) | -13.3% (inactive)
45 | O=C(CN1CCN(c2ccc(O)cc2)CC1)NC1CCCc2ccccc21 (stereo not given) | 0.42% (inactive)
46 | CCOC(=O)C(C(=O)c1ccccc1)C(c1ccccc1)c1nccc2ccccc12 (stereo not given) | 14.8% (inactive)
47 | CN(CCC(=O)Nc1cc(S(=O)(=O)N(C)C)ccc1Cl)CC(=O)Nc1ccc(F)cc1 | -17.9% (inactive)
48 | CCOc1ccc(NC(=S)NC(=O)/C=C/c2ccc(OC)cc2)c([N+](=O)[O-])c1 | 95.6% (active)
49 | Cc1cccc(C(=O)Nc2c(-c3ccc(F)cc3)nc3ncccn23)c1 | 16.3% (inactive)
50 | O=C(COC(=O)c1cnccn1)Nc1cccc2ccccc12 | -4.93% (inactive)
51 | COc1cccc(NC(=O)C2(C)CCN2Cc2ccccc2Cl)c1 (stereo not given) | -0.04% (inactive)
52 | CC1=CC(C)(C)Nc2ccc(OC(=O)CN3C(=O)C4CCCCC4C3=O)cc21 (stereo not given) | 52.7% (active)
53 | Cc1ccc(-n2c(SCC(=O)Nc3cccc4ccccc34)nnc2-c2ccco2)cc1 | -19.3% (inactive)
54 | Cc1ccc(NC(=O)c2cc(C)nn2-c2ccccc2)c(C)c1 | 4.89% (inactive)
55 | COc1c(C=O)c(CCN(C)C(=O)c2ccc(F)cc2)cc2c1OCO2 | 0.41% (inactive)
